# Assay results published in PubChem BioAssay AID485364 (National Center for Advancing Translational Sciences (NCATS), 2010).
# In all, about 360,000 compounds went through this assay and about 11,000 (3.1%) were called active. Inconclusive results (about 4%) are left out. The sample as a whole holds a higher share of actives than the screen did. A number with no mark means an inactive call. The call rests on the fitted dose curve; in most records, active means well fitted inhibition curve with a large enough effect; inconclusive means small, poorly fitted or top-dose-only effect; inactive means no such curve, though single readings can be large or run the other way.
# Target: Schistosoma mansoni thioredoxin glutathione reductase (TGR) (UniProt Q962Y6)
# Experiment: qHTS Assay for the Inhibitors of Schistosoma Mansoni Peroxiredoxins; further: nearly all actives have a fitted effect of over 60% in size
# Conditions: purified TGR, DTNB reduction, TNB absorbance 405 nm; series mostly up to 114 µM; activity change, negative = inhibition: at the top concentration
# In short: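 Kinetic colorimetric format: TGR-catalysed, NADPH-driven DTNB reduction monitored via TNB absorbance. Enzyme dispensed at 20 nM; compound exposure 15 min at room temperature before reaction start.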
# On the % scale 0 is the no-effect control and ±100 the full control effect; potency means the concentration at half of the fitted maximal effect.
SMILES,Potency,"activity change, negative = inhibition [%]"
CCOc1ccc(S(=O)(=O)Nc2ccc3oc4c(c3c2)CC(C)CC4)cc1 (configuration not stated),,5.54
O=C(CCc1nc(CN2CCN(S(=O)(=O)c3ccc(Br)cc3)CC2)no1)N1CCCCC1,inactive,
O=C1Cc2cc(S(=O)(=O)Nc3ccc(OC(F)(F)F)cc3)cc3c2N1CCC3,,5.73
O=C(CCS(=O)(=O)c1ccc2c(c1)NC(=O)CO2)Nc1cccc(C(F)(F)F)c1,,-1.11
CC1=C(c2ccc(F)cc2)S(=O)(=O)N=C1N1CCC(C(=O)NCCc2ccccc2C)CC1,,-1.75
COc1ccccc1-c1cc2nc(C)c(CCC(=O)O)c(C)n2n1,,-1.61
COc1ccc(CCN2C(=O)C(C)=C(C)C2=O)cc1OC,,0.409
Cc1ccccc1C(=O)Nc1cc(C)c(O)c(-c2nc3ccccc3o2)c1,,-2.01
CCN(C(=O)Cn1cnc2sc(C)c(S(=O)(=O)N3CCN(c4ncccn4)CC3)c2c1=O)c1ccccc1F,,3.71
N#Cc1nc(/C=C/c2ccc(F)cc2)oc1NCc1ccc(F)cc1,,0.688
Cc1ccc(C(=O)N/N=C\c2cc(Br)c(Br)o2)cn1,22.4 µM (active),
CCOC(=O)N1CCN(CC(=O)n2c(C)c(C)c3ccccc32)CC1,,-20.4
COc1ccc(CC(=O)Nc2nc3n(n2)C(c2ccccc2)CC(=O)N3)cc1OC (configuration not stated),,-29.1
CC1CCN(C(=O)COC(=O)CCC(=O)c2cccs2)CC1,,-0.877
O=C(NCCCO)C(=O)Nc1c2c(nn1-c1ccc(F)cc1)CSC2,,-26.7
O=C(CSc1nc(-c2cccc(F)c2)[nH]c1-c1ccccc1)Nc1ccc2c(c1)OCO2,,3.36
CCOc1ccc(N(C)S(=O)(=O)c2cc(-c3cnc(C)o3)ccc2OC)cc1,,-9.5
Cc1c(NS(=O)(=O)c2ccc(Cl)cc2)c(=O)n(-c2ccccc2)n1C,,1.4
Oc1ccc2ccccc2c1C=Nc1ccccc1,12.6 µM (active),
CCC(=O)CC(c1ccc([N+](=O)[O-])cc1)c1c(O)c2ccccc2oc1=O (configuration not stated),,2.09
COc1cc(NC(=O)c2cc3ccc4cccnc4c3[nH]2)cc(OC)c1OC,,12.9
CCOC(=O)c1ccc(N2C(=O)c3n[nH]c(C)c3C2c2ccc(O)c(OC)c2)cc1 (configuration not stated),11.2 µM (active),
CC1=C(C(N)=O)C(c2ccc3c(c2)OCO3)n2nc(-c3cccc(C)c3)nc2N1 (configuration not stated),0.251 µM (active),
Cc1ccc(CN2CCN(Cc3cn(C)nc3-c3ccccc3)CC2CCO)o1 (configuration not stated),,-32.4
COc1ccc2[nH]c(=O)c(CN(Cc3nnnn3CCc3ccccc3)CC3CCCO3)cc2c1 (configuration not stated),,-3.1
CCN1C(=O)[C@@H]2[C@@H](c3ccc(-c4ccc(OC)cc4)c(OC)c3)N3CCC[C@@]3(C(=O)OC)[C@@H]2C1=O,,2.71

SMILES,Potency,"activity change, negative = inhibition [%]"
O=C(Nc1cccc2cccnc12)c1cccc2c(Br)cccc12,,-2.45
CC(C)(C)c1ccc(C(=O)Nc2ccc3c(c2)CCCN3C(=O)c2cccs2)cc1,,-3.61
Cc1ccccc1CN1CCC(CNC(=O)c2cc3ccc4cccnc4c3[nH]2)CC1,,-12.3
C=C(C)CNC(=S)Nc1ccc(S(=O)(=O)Nc2cnc3ccccc3n2)cc1,11.2 µM (active),
Cc1cc(NC(=O)Nc2ccccc2[N+](=O)[O-])no1,,12.6
Cc1cccc(NC(=O)c2ccc(F)c(S(=O)(=O)N(C)C3CCCCC3)c2)c1,,2.07
COc1ccc(-c2ccc(CCC(=O)O)n2-c2ccc(O)cc2)cc1,39.8 µM (active),
C=CCn1c(SCC(=O)/C(C#N)=C(\C)N)nc2sc(C)c(C)c2c1=O,,2.71
COc1ccccc1CNC(=O)C(Cc1ccccc1)NS(=O)(=O)c1ccc2c(c1)oc(=O)n2C (configuration not stated),,0.69
Cc1ccccc1CN1C[C@@H]2C[C@@H](c3ccc4nsnc4c3)N3CCC[C@@]23C1=O,,-34
CCc1ccc(C(=O)CC2(O)C(=O)N(CCc3ccccc3)c3ccc(Br)cc32)cc1 (configuration not stated),,6.62
COc1ccccc1CNc1nc2ccc(Cl)cc2n2cnnc12,,-0.742
COC(=O)c1ccc(NC(=O)C(C)N2C(=O)c3ccccc3C2=O)cc1 (configuration not stated),,5.73
COc1ccc(-c2csc(NC(=O)COC(=O)Cc3ccc(Cl)cc3Cl)n2)cc1,,-8.86
CN(C)/C=C1\C=C(c2ccccc2)OC1=O,22.4 µM (active),
O=S(=O)(c1ccccc1)c1nc(-c2ccccc2)oc1NCCCN1CCOCC1,,-7
COc1ccccc1-c1nnc(C2CCN(C(=O)c3ccc(Cl)cc3)CC2)o1,,1.27
COc1ccc(-c2c3c(=O)n(C)c(=O)n(C)c3cn2NC(C)=O)cc1,,0
CC(=O)c1ccc(N2CCN(c3nc4c(S(=O)(=O)c5ccccc5)nnn4c4ccc(Cl)cc34)CC2)cc1,,1.2
COc1ccc2c(c1)c(N1CCCC1=O)c(C(=O)Nc1ccc(OC)c(Cl)c1)n2C,,7.32
CC(C)Cn1c(CCC(=O)O)ccc1-c1cccs1,22.4 µM (active),
Cc1cccc(Cn2c(CN3CCC(C(=O)NCc4ccccc4Cl)CC3)cc3ccccc32)c1,,11.6
CCOC(=O)c1ccccc1NC(=O)CCc1c(C)nc2c(c1C)c(=O)n(C)c(=O)n2C,,0.941
O=C(CSc1nc2ccccc2c(=O)n1CCCO)NC1CC1,,4.65
Cc1cccc(-n2c(O)c(C=NC34CN5CN(CN(C5)C3)C4)c(=O)[nH]c2=O)c1,7.94 µM (active),
COc1ccccc1C(CNC(=O)c1cccc(S(=O)(=O)Nc2ccc(F)cc2)c1)N(C)C (configuration not stated),,-7.49
